Reference: PubChem BioAssay AID1903 (Southern Research Specialized Biocontainment Screening …, 2009)
“And” between values parts separate entries of the source, which are not always exact repeats. Equal values may be shown once. Screen size: about 310,000 compounds; about 1,200 (0.39%) were called active. No rule for the calls is given here. A selection follows. Potency and affinity values are given separately.

target: Large T antigen (Simian virus 40) (UniProt P03070); experiment: TAg ATPase/helicase activity blockers – biochemical (AID 1903); settings: SV40 large T antigen ATPase/helicase inhibition assay; at 20 µM; stronger effect = higher value
Sequence (P03070 whole entry, looked up): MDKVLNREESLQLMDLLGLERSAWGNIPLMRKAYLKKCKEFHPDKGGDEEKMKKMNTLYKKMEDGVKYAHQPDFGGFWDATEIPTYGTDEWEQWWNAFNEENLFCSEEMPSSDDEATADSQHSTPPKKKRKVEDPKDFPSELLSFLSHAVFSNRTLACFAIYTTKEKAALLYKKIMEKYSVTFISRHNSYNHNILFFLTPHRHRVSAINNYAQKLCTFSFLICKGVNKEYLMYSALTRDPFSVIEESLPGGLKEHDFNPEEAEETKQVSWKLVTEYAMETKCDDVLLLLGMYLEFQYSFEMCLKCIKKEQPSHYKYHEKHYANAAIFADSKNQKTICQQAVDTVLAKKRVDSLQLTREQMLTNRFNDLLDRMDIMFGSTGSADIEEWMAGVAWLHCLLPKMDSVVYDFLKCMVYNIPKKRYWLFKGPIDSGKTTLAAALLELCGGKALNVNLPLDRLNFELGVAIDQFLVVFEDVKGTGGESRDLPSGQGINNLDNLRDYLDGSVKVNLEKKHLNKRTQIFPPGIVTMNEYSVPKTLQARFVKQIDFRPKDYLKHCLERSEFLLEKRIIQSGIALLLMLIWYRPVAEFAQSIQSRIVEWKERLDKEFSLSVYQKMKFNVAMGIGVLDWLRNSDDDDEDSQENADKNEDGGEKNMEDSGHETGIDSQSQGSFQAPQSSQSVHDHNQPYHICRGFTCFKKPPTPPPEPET

inhibition, inactive:
O=C(O)c1ccc(C(=O)C(=O)c2ccccc2)cc1 13.3%
Nc1ccc(C(=O)O)cc1 4.17% and 15.4% and 26%
Cc1cc(NC(=O)CCC(=O)N(Cc2ccccc2)C(C(=O)NC2CCCC2)c2ccco2)no1 (stereo not drawn) 10.2%
O=C(CS(=O)CC(=O)Nc1ccccc1-c1ccccc1)Nc1ccc(F)cc1 (stereo not drawn) 6.05%
Cc1ccc(Cn2c(=O)c3ccccc3n3c(CCC(=O)NCCN4CCOCC4)nnc23)cc1 3.95%
COc1cc(/C=C(\C#N)c2ccccn2)ccc1OCc1ccccc1 4.85%
COc1cc(/C=C(\C#N)c2ccccn2)ccc1OCc1ccc(Cl)cc1 12.1%
Cn1c(/C(C#N)=C/c2cccc(O)c2)nc2ccccc21 12.6%
Cn1c(/C(C#N)=C/c2ccc(O)cc2)nc2ccccc21 9.77%
O=C(C1CCN(S(=O)(=O)c2cccnc2)CC1)N1CCN(c2cccc(Cl)c2)CC1 3.44%
Cc1ccc2c(NC(=O)C3CC3)c(C)ccc2n1 13.3%
O=C(CCNC(=O)N1CC(=O)Nc2ccccc21)NCc1cccc(Cl)c1 8.76%
O=C(O)c1ccccc1SSc1ccccc1C(=O)O 1.77%
CCC(Sc1ccccc1C(=O)O)C(=O)O (stereo not drawn) 1.42%
CCOC(=O)C1CCN(C(=O)COc2cccc(C)c2)CC1 4.64%
CCCCn1c(N)c(N(CC(C)C)C(=O)CSc2n[nH]c(-c3ccc(C)cc3)n2)c(=O)[nH]c1=O 13%
CCOC(=O)c1sc(NC(=O)c2cc3ccccc3o2)nc1C -6.17%
Cc1ccccc1C(=O)Nc1ccccc1N1CCCCC1 -0.09%
CCC(=O)Nc1ccc(N2CCCCC2)c(C(=O)Nc2ccccc2C)c1 0.82%
CCCCOC(=O)Nc1ccc(C(=O)OC)cc1 6.13%
CCOC(=O)c1c(C)c(C(=O)Nc2ccccc2)c(C)n1CC 10.4%
Cc1ccc(NC(=S)c2ccc(N(C)C)cc2)cc1 -10.2%
CCOC(=O)c1c(C)c(C(=O)Nc2ccc3c(c2)OCCO3)c(C)n1CC 0.47%
Cc1ccc(NC(N)=S)cc1 8.99%
CCCCOC(=O)Nc1ccc(C(N)=O)cc1 12.3%
COC(=O)C1=CN(Cc2ccccc2)C=C(C(=O)OC)C1c1ccc(OC)c(OC)c1 7.64%
Cc1ccc(N(C(=O)CNC(=O)c2ccco2)C(C(=O)NC2CCCCC2)c2ccncc2)c(C)c1 (stereo not drawn) 23.9%
COC(=O)c1c(-c2ccc(F)cc2)csc1NC(=O)C1CCCO1 (stereo not drawn) 12%
COc1ccc(-c2cc(=O)oc3c(C)c(O)ccc23)cc1 6.62%
COc1ccc(-c2cc(=O)oc3cc(O)ccc23)cc1 7.73%
O=C(Nc1cccc2cccnc12)c1ccccc1Cl 1.03%
COc1cc(C2CC(=O)N3CN(c4ccccc4C)CSC3=C2C#N)cc(OC)c1OC (stereo not drawn) -11.8%
COc1ccc(N2CSC3=C(C#N)C(c4cc(OC)ccc4OC)CC(=O)N3C2)c(OC)c1 (stereo not drawn) 34.1%
COc1ccc(N2CSC3=C(C#N)C(c4cc(OC)c(OC)cc4OC)CC(=O)N3C2)c(OC)c1 (stereo not drawn) 61.9%
COc1ccc(OC)c(C2CC(=O)N3CN(c4cccc(Cl)c4C)CSC3=C2C#N)c1 (stereo not drawn) 45.4%
COc1ccc(C2CC(=O)N3CN(c4ccc(C)c(Cl)c4)CSC3=C2C#N)cc1OC (stereo not drawn) 36.9% and 28.8%
CCc1ccccc1N1CSC2=C(C#N)C(c3cc(OC)c(OC)cc3OC)CC(=O)N2C1 (stereo not drawn) 16.6%
CC(C)C[C@H](NC(=O)c1nc[nH]c1C(=O)NCc1ccc(CNC(=O)OC(C)(C)C)cc1)C(=O)OC(C)(C)C 1.84%
CCOc1cc2[nH]c(=O)n(Cc3ccccc3)c(=O)c2cc1OCC 3.82%
Cc1cc(C)c(C#N)c(N)n1 20.5%
COc1ccc(S(=O)(=O)N(CCc2ccccc2)CC(=O)NCCCO)cc1 6.27%
CN(C)S(=O)(=O)c1ccc(C(=O)Nc2ccn(C)n2)cc1 4.29%
CS(=O)(=O)N(CC(=O)N1CCC(C(N)=O)CC1)Cc1ccc(Cl)c(Cl)c1 6.63%
COc1ccccc1Nc1nc(N)nc(CN2CCN(Cc3ccc4c(c3)OCO4)CC2)n1 11.3%
CC(SCC(=O)NC12CC3CC(CC(C3)C1)C2)C(=O)O (stereo not drawn) 9.37%
Cc1ccc(-c2cc(C(F)(F)F)n3ncc(C(=O)N4CCN(C)CC4)c3n2)cc1 -2.21%
CC(/C=C1\SC(=S)N(C(C(=O)O)C(C)C)C1=O)=C\c1ccccc1 (stereo not drawn) 15.2%
O=C(O)C(Cc1ccccc1)N1C(=O)/C(=C/c2ccccc2)SC1=S (stereo not drawn) 16%
CC(=C\c1ccccc1)/C=C1/SC(=S)N(C(C(=O)O)C(C)C)C1=O (stereo not drawn) 18.4%
O=C(O)CC(C(=O)O)N1C(=O)/C(=C/C=C/c2ccco2)SC1=S (stereo not drawn) 53.1%
CCc1ccc2c(CN3CCOCC3)cc(=O)oc2c1 3.81%
COc1ccc(NC(=O)c2cc(-c3ccccc3)on2)cc1OC 6.07%
Cn1c(Oc2ccc(Cl)c3cccnc23)nc2c1c(=O)n(Cc1ccccc1Cl)c(=O)n2C 5.38%
CCCC(C(=O)NC1CCCC1)N(CCN(CC)CC)C(=O)c1snc(C(N)=O)c1N (stereo not drawn) 7.08%
CCc1noc(C)c1C(=O)Nc1ccc(S(=O)(=O)N2CCCC(C)C2)cc1 (stereo not drawn) 10%
CC1CCN(S(=O)(=O)c2ccc(NC(=O)c3ccncc3)cc2)CC1 7.49%
CCC1CCCCN1S(=O)(=O)c1ccc(NC(=O)c2ccncc2)cc1 (stereo not drawn) -1.25%
CCC1CCCCN1S(=O)(=O)c1ccc(NC(=O)c2cccnc2)cc1 (stereo not drawn) 16.2%
CC1CCCN(S(=O)(=O)c2ccc(NC(=O)CNC3CCCC3)cc2)C1 (stereo not drawn) 4.39%
CCS(=O)(=O)c1ncc(Cl)c(C(=O)Nc2ccc(C)cc2)n1 7.02%
Cc1ccc(S(=O)(=O)n2nccc2-c2c(-c3ccc(Cl)cc3)noc2C)cc1 6.88%
O=C(O)c1ccc(NC(CSCc2ccc(F)cc2)C(=O)O)c([N+](=O)[O-])c1 (stereo not drawn) -4.05%
O=C(c1cc2ccccc2o1)N1CCC(N2CCC(C(=O)N3CCCC3)CC2)CC1 5.34%
COc1ccc(/C=C2\SC(=S)N(NS(=O)(=O)c3ccccc3)C2=O)c(OC)c1 11.9%
O=S(=O)(NCC1CCCO1)c1ccc(Cl)cc1 (stereo not drawn) 1.99%
O=C(c1cc([N+](=O)[O-])ccc1N1CCCC1)N1CCCCC1 1.67%
Cc1cc(-n2c(C)cc(C(=O)CN3C(=O)NC4(CCCCCC4)C3=O)c2C)no1 -2.03%
CC1(C)CC(=O)C(C=Nc2ccccc2)=C(O)C1 -6.01%
CC1(C)CC(=O)C(C=Nc2ccc(N)cc2)=C(O)C1 28.8%
Oc1c(C=Nc2ccccc2)sc2ccccc12 21.4%
COc1ccc(N=CC2=C(O)CCCC2=O)cc1 18.6%
O=C1CCCC(O)=C1C=Nc1cccc(C(F)(F)F)c1 2.45%
O=C1CC(c2ccccc2)CC(O)=C1C=Nc1ccc(O)cc1 (stereo not drawn) 30.3%
CCOC(=O)c1cnc(-n2nc(C)cc2C)nc1NCc1ccc2c(c1)OCO2 17.1%
Cc1ccc(C)c(NC(=O)c2cc(-c3ccccc3O)n[nH]2)c1 3.34%
O=C(NC1CCCC1)C1CCN(C(=O)NCc2ccccc2)CC1 8.69%
CC(=O)c1cc2c(cc1N(C(=O)c1ccco1)C(C(=O)NC1CCCC1)c1ccccc1F)OCO2 (stereo not drawn) 1.47%
C/C(=N\NC(=O)c1cc(C)[nH]n1)c1ccc(-c2ccccc2)cc1 5.47%
CC(C(=O)NC1CCCCC1)N1C(=O)C2C3C=CC(C3)C2C1=O (stereo not drawn) 3.95%
N#CC(C#N)=C1C=CC=CN1/C(=C\c1ccccc1)C(=O)c1cccs1 4.44%
N#CC(C#N)=C1C=CC=CN1/C(=C\c1ccco1)C(=O)c1ccc(-c2ccccc2)cc1 28.2%
COCCN(CCOC)S(=O)(=O)c1ccc(C(=O)NC2CCN(Cc3ccccc3)CC2)cc1 4.79%
CCOC(=O)N1CCN(Cc2cccs2)CC1 5.2%
O=C(O)[C@@H](O)[C@H](O)C(=O)O 16.5%
O=C(O)[C@H](O)[C@@H](O)C(=O)O 3.59%
Cc1c(O)ccc2c(=O)c(-c3nncn3-c3ccccc3)coc12 2.48%
CSc1ccc(-c2nc(O)c3cnccn23)cc1 27.6%
COC(=O)c1ccc(-c2nc(O)c3cnccn23)cc1 4.33%
O=C(NNC(=O)c1ccc(O)cc1O)c1ccc(-c2ccccc2)cc1 3.4%
CC1CCCN(C(=S)Nc2ccc(Nc3ccccc3)cc2)C1 (stereo not drawn) 14.1%
OCC1CCCN(C(=S)Nc2ccc(Oc3ccccc3)cc2)C1 (stereo not drawn) 5.94%
CC(C)Sc1nc2c(c(=O)n(C)c(=O)n2C)n1Cc1ccc(Cl)cc1 3.02%
CN1CCN(c2nc3c(c(=O)n(C)c(=O)n3C)n2Cc2ccc(Cl)cc2)CC1 3.78%
